Key:
Assay in all cases: PBM binding z-score (relative to random genomic background probes); higher = stronger binding; sequences stand for … in GC…GCGATTGACAGCGTAGAATGAAGG
[1] = test system: FXR:RXRa (NR concentration 270 nM, RXRa partner concentration 90 nM)
Procedure, shortened: (§1)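 Binding buffer was PBS pH 7.4 with 2% milk, 0.02% Triton X-100, 1 mM DTT, 0.2 mg/mL BSA and 0.4 mg/ml salmon testes DNA. In it, ligand-free nuclear receptor dimers were incubated 1 h on custom Agilent 4×180K protein-binding microarrays carrying double-stranded probes. Antibodies against each partner (one per run) detected binding, and z-scores were calculated against random background probes after regression normalization of scanned fluorescence.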

[2] = test system: LXRa:RXRa (NR concentration 270 nM, RXRa partner concentration 90 nM)
Procedure, shortened: as §1

[3] = test system: LXRa homodimer (NR concentration 270 nM)
Procedure, shortened: as §1

[4] = test system: LXRb:RXRa (NR concentration 270 nM, RXRa partner concentration 90 nM)
Procedure, shortened: as §1

[5] = test system: LXRb homodimer (NR concentration 270 nM)
Procedure, shortened: as §1

[6] = test system: PPARa:RXRa (NR concentration 270 nM, RXRa partner concentration 90 nM)
Procedure, shortened: as §1

[7] = test system: PPARg:RXRa (NR concentration 180 nM, RXRa partner concentration 90 nM)
Procedure, shortened: as §1

[8] = test system: PPARg:RXRa 270nM:90nM, anti-RXR (NR concentration 270 nM, RXRa partner concentration 90 nM)
Procedure, shortened: as §1

[9] = test system: PPARg:RXRa 30nM:10nM, anti-RXR (NR concentration 30 nM, RXRa partner concentration 10 nM)
Procedure, shortened: as §1

[10] = test system: PPARg:RXRa 90nM:30nM, anti-RXR (NR concentration 90 nM, RXRa partner concentration 30 nM)
Procedure, shortened: as §1

Sequence | PBM binding z-score [1] | PBM binding z-score [2] | PBM binding z-score [3] | PBM binding z-score [4] | PBM binding z-score [5] | PBM binding z-score [6] | PBM binding z-score [7] | PBM binding z-score [8] | PBM binding z-score [9] | PBM binding z-score [10]
AGAACGAGGGCACGCTGAGTTGAAAGCAGAGTAG | 0.945 | 0.542 | -0.955 | 0.276 | -0.933 | 2.38 | 2.11 | 1.77 | 0.0784 | 1.03
ACTTACGGGGCAACGAGGTTATAGCACGCGTATA | 0.934 | 0.688 | -0.335 | 1.73 | 0.511 | 2.21 | 1.64 | 1.26 | 0.448 | 1.2
AGAACGAGGGCACGCTGAGTTGACAGCAGAGTAG | 0.953 | 0.796 | -0.526 | 0.312 | -1.2 | 2.46 | 2.25 | 1.73 | 0.191 | 0.731
CCTCTGAGGACAGAAGGTCAGAGCTGTCCGCTTT | 2.01 | 1.73 | 0.0206 | 1.25 | -0.446 | 2.02 | 0.0496 | 1.3 | -0.534 | 0.582
CCTAGTTGGTCAGGAGGTCAAACACCGGATATGA | 4.57 | 4.4 | 3.59 | 4.03 | 1.06 | 4.55 | 3.32 | 3.96 | 1.67 | 3.26
TGAATGAGGTTATAAGATCAGGGCACGTTGCAAA | 1.49 | 1.49 | 0.117 | 1.32 | 0.0684 | 2.9 | 1.62 | 1.95 | 0.914 | 1.63
TCATATAGGTAAACAGGTGAAAGCCCGTAAGTTA | 0.95 | 1.13 | 0.0822 | 0.763 | -0.22 | 2.4 | 2.7 | 3.37 | 3.79 | 3.69
TAGCCTAGGTCATTGGGCCTGTATAGTACGCATC | 4.24 | 3.47 | 0.96 | 2.39 | -0.0318 | 3.52 | 2.18 | 2.86 | 0.506 | 1.59
TCGAGTCGGTTACCAATGGGGCATTCAGCTTTCT | -0.293 | -0.101 | -0.421 | 0.26 | -0.784 | 0.0956 | -0.641 | 0.163 | 0.773 | 0.526
GCTAGCAGGCCACTTGGGTCACTCAATGACGGGC | 0.0158 | -0.115 | -0.748 | 0.0102 | -0.778 | 0.888 | 0.483 | 0.199 | -0.326 | -0.355
CCGAGTAGGTTGTGGGGCATTCAGGCAACGGTGA | -0.145 | -0.118 | 0.0165 | 0.178 | -0.163 | 0.496 | 0.169 | 1.61 | -0.549 | 0.776
CCTACTGGGACAAAGGTCATTGATTCCAATGCTC | 5.11 | 5.21 | 4.66 | 4.9 | 1.5 | 6.27 | 11.8 | 10.3 | 12.2 | 11.7
CCTAGCAGGCCAATCTGGGACACTCAAGGCTTGA | 0.127 | -0.43 | -0.779 | -1.13 | -0.814 | -0.0365 | 0.255 | -0.496 | -0.884 | -0.673
CCTAGCATGCCAATCTGGGTCACTCAAGGCTTGA | 0.636 | 1.12 | -0.371 | 0.998 | -0.652 | 3.3 | 2.23 | 2.25 | -0.035 | 1.26
AGTACGAGGGCAATGAGTTGATAGCACGGGTGGC | 0.396 | 0.352 | -0.477 | 0.0796 | -0.401 | 0.795 | 1.08 | 0.242 | -0.0294 | 0.117
CATCCAAGGTCAAGGTCAGTGAAAGAGACTCGAA | 7.77 | 6.14 | 2.48 | 5.1 | 2.11 | 6.02 | 7.17 | 6.56 | 3.3 | 5.45
TCTTATAGATCAGCAGGTTAAGAAAGCTGGCCAA | 0.0686 | 0.24 | -0.273 | 0.335 | -0.379 | 0.481 | -0.154 | 1.43 | 2.63 | 2.09
GCTAATTGGTCAGTAAAAGGTCACACACCGGTCG | 3.55 | 4.31 | 5.15 | 4.41 | 1.19 | 4.8 | 3.38 | 4.52 | 2.45 | 3.96
TGAATGAGTTTATAAGATCAGGGAACGTTGCAAA | -0.262 | -0.382 | -0.288 | -0.209 | -0.337 | 0.00137 | 0.119 | 0.389 | 0.73 | 0.5
GCTTGTAGATCAAGGTTTAGAAAGACTAAGCTAA | -0.378 | -0.689 | -0.302 | -0.532 | -0.671 | 0.113 | 1.13 | 2.05 | 0.713 | 2.05
ATCGAAAGGTCCTGAGGTGAGTATACAGAAAGGC | 0.12 | 0.275 | -0.698 | 0.248 | -0.388 | 1.21 | 0.686 | 0.415 | 0.534 | 1.08
ATATGTAGGTTATCGTGTCATTCAGTTTGCGCAT | 0.97 | 1.3 | 0.641 | 1.5 | 0.855 | 3.55 | 5.76 | 5.11 | 2.48 | 4.38
CGTCCAAGGTCAAAGGGCAGTGAAGAGATGACGG | 7.23 | 5.66 | 1 | 4.32 | 0.742 | 6.15 | 7.62 | 7.16 | 5.08 | 7.03

Reference: the supplement of paper PMC6555819
